PubChem BioAssay (EPA / NIEHS)
More than one record can exist for a structure, and the calls need not agree. Active and inactive are the calls of the source. Rule for the calls: active = hit-call score of the fitted dose curve at least 0.9, where 1 is the maximum; inactive = score below 0.9.

Tests used:
[1] = ATG_PBREM_CIS: Attagene CIS-FACTORIAL HepG2 Assay for human Phenobarbital-responsive Enhancer Module (PBREM) (AID 2282955); details: HepG2 PBREM cis-reporter, Attagene multiplexed transcription; actives raise or lower the signal
Procedure, shortened: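 Multiplexed cis-reporter readout in human hepatoma HepG2 cells; PBREM-regulated transcript quantified after 24 h exposure by fluorescent RT-PCR fragment analysis. Signal changes up or down fitted relative to DMSO.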

[2] = biological target: Paired box protein Pax-6 (Homo sapiens) (UniProt P26367); test: ATG_Pax6_CIS: Attagene CIS-FACTORIAL HepG2 Assay for human Paired Box 6 (PAX6) (AID 2282956); details: HepG2 CIS-FACTORIAL PAX6 reporter transcription, RNA readout; actives raise or lower the signal
Paired box protein Pax-6 (Homo sapiens), sequence (P26367 whole entry, looked up): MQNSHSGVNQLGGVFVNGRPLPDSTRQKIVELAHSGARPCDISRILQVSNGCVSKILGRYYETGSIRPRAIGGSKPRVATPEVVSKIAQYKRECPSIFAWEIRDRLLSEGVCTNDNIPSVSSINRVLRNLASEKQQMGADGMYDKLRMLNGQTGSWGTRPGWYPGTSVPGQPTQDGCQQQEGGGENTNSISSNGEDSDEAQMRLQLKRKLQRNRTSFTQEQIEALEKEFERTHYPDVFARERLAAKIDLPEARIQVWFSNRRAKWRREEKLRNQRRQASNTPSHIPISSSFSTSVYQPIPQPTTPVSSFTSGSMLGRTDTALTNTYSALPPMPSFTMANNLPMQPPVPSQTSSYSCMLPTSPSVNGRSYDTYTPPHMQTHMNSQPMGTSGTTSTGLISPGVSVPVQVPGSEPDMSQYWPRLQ
Procedure, shortened: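 HepG2 cells transiently transfected with cis-promoter-driven multiplexed reporter units sensing endogenous transcription factor activity; 24 h chemical exposure. Reporter mRNA quantified by RT-PCR, 6-FAM labelling, HpaI digestion and capillary electrophoresis; bidirectional fit versus DMSO baseline.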

[3] = ATG_PXRE_CIS: Attagene CIS-FACTORIAL HepG2 Assay for human Pregnane X Receptor Element (PXRE) (AID 2282957); details: HepG2 Attagene CIS-FACTORIAL PXRE reporter, mRNA; actives raise or lower the signal
Procedure, shortened: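 HepG2 cells transiently transfected with cis-regulated multiple reporter transcription units; endogenous factor activity measured as reporter mRNA 24 h after dosing. RT-PCR, fluorescent primer extension, HpaI digestion, capillary electrophoresis; bidirectional fit versus DMSO baseline.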

[4] = ATG_PPRE_CIS: Attagene CIS-FACTORIAL HepG2 Assay for human Peroxisome Proliferator-activated Response Element (PPRE) (AID 2282958); details: HepG2 PPRE cis-element reporter, Attagene transcription factor profiling; actives raise or lower the signal
Procedure, shortened: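 DMSO served as negative control and baseline for bidirectional curve fitting. Signal came from PPRE-regulated reporter mRNA in HepG2 cells, measured 24 h post-dosing by RT-PCR, 6-FAM primer extension and capillary electrophoresis.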

[5] = ATG_Sox_CIS: Attagene CIS-FACTORIAL HepG2 Assay for human SRY-box transcription factor (SOX) (AID 2282960); details: HepG2 Attagene cis-factorial SOX reporter, mRNA; actives raise or lower the signal
Procedure, shortened: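 Fluorescence-labelled cDNA fragments from reporter transcripts, sized by CE, give the signal. Cells: HepG2, transiently transfected with cis-regulated reporter units. Exposure 24 h; DMSO negative control; bidirectional curve fitting.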

[6] = biological target: Transcription factor Sp1 (Homo sapiens) (UniProt P08047); test: ATG_Sp1_CIS: Attagene CIS-FACTORIAL HepG2 Assay for human Specificity Protein 1 (Sp1) (AID 2282961); details: HepG2 Sp1 cis-reporter transcription, actives raise or lower the signal
Transcription factor Sp1 (Homo sapiens), sequence (P08047 whole entry, looked up): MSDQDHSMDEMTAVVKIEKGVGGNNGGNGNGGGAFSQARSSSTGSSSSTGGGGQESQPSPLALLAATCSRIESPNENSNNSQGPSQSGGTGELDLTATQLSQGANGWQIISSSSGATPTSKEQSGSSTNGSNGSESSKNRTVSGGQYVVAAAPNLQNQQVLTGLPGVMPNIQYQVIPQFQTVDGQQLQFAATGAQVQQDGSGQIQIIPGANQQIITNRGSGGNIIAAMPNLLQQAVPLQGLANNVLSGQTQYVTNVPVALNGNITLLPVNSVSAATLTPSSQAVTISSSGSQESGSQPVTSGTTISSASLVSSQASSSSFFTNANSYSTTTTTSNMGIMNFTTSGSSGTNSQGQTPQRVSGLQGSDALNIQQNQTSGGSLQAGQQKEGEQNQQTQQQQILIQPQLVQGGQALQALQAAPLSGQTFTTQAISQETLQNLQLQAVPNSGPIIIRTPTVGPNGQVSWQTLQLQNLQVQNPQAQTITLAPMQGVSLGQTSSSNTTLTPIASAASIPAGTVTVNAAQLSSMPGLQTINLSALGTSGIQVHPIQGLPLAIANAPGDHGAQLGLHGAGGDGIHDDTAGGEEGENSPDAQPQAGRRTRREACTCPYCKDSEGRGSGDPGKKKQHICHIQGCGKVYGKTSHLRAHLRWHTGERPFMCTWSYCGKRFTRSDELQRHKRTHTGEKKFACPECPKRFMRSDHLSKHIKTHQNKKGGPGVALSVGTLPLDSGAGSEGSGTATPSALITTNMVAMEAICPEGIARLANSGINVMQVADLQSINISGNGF
Procedure, shortened: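 Chemicals are dosed onto HepG2 cells transfected with multiple cis-promoter reporter constructs, and after 24 h reporter RNA is reverse-transcribed, PCR-amplified and resolved by capillary electrophoresis for fluorescence quantitation; activity is scored up or down against DMSO.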

[7] = ATG_SREBP_CIS: Attagene CIS-FACTORIAL HepG2 Assay for human Sterol Regulatory Element Binding (SREBP) (AID 2282962); details: HepG2 Attagene cis-factorial SREBP reporter, mRNA; actives raise or lower the signal
Procedure, shortened: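 HepG2 cells transiently transfected with multiplexed cis-promoter reporter units sensing endogenous transcription factors; reporter mRNA measured 24 h after dosing by RT-PCR, 6-FAM labeling, HpaI digestion and capillary electrophoresis. Bidirectional fit versus DMSO.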

[8] = biological target: Signal transducer and activator of transcription 3 (Homo sapiens) (UniProt P40763); test: ATG_STAT3_CIS: Attagene CIS-FACTORIAL HepG2 Assay for human Signal Transducer and Activator of Transcription 3 (STAT3) (AID 2282963); details: HepG2, Attagene cis-factorial STAT3 reporter transcription; actives raise or lower the signal
Signal transducer and activator of transcription 3 (Homo sapiens), sequence (P40763 whole entry, looked up): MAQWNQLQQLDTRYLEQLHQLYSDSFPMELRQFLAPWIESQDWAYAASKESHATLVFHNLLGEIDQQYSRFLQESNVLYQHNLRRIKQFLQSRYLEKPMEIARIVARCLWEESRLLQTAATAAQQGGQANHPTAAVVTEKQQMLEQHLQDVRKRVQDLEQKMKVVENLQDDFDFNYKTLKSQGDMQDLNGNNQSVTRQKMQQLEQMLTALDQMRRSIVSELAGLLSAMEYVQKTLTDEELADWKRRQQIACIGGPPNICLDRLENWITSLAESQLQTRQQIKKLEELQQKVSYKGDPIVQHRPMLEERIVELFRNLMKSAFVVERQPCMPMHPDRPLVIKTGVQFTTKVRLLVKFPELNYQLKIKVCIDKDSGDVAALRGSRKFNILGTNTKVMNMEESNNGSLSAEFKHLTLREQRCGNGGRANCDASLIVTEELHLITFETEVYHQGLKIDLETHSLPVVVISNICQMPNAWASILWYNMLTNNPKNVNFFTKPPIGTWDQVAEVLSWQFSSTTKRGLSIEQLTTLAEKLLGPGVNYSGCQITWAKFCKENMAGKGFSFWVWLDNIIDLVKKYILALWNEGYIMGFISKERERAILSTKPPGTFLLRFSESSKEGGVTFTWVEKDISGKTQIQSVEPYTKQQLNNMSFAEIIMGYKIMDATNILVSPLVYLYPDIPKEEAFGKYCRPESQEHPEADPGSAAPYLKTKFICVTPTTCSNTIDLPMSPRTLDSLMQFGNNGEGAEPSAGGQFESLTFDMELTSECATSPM
Procedure, shortened: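 HepG2 cells transiently transfected with cis-element-driven multiple reporter transcription units; after 24 h chemical exposure, reporter mRNA measured by RT-PCR, 6-FAM primer-extension labelling, HpaI digestion and capillary electrophoresis. Bidirectional fitting versus DMSO baseline.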

[9] = ATG_TA_CIS: Attagene CIS-FACTORIAL HepG2 Assay for human TA Basal Promoter (AID 2282964); details: HepG2 Attagene CIS-factorial TA basal promoter reporter; actives raise or lower the signal
Procedure, shortened: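 Multiplexed mRNA reporter assay, HepG2, 24 h. Reporter cDNA amplified, 6-FAM primer-extended, HpaI-cut, CE-sized; DMSO = negative control and baseline.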

[10] = ATG_RORE_CIS: Attagene CIS-FACTORIAL HepG2 Assay for human RAR-related Orphan Receptor Element (RORE) (AID 2282959); details: HepG2 Attagene cis-factorial RORE reporter, mRNA; actives raise or lower the signal
Procedure, shortened: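 Transfect HepG2 with MRTUs; treat 24 h; extract RNA; RT with oligo(dT); PCR with reporter-specific primers; 6-FAM primer extension; HpaI digest 2 h at 37 C; capillary electrophoresis. Fit vs DMSO, bidirectional.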

Measured: AC50

O=C(O)C(F)(OC(F)(F)C(F)(F)C(F)(F)F)C(F)(F)F (stereo not given)
active: [4] 74.8 µM
inactive: [1] | [2] | [3] | [4] | [5] | [6] | [7] | [8] | [9]

CC1=C(C(=O)Nc2ccccc2)S(=O)(=O)CCO1
inactive: [1] | [4] | [10] | [5] | [6] | [7] | [8] | [9]
active: [2] 19.9 µM | [3] 5.02 µM

CC(C)(C)N(NC(=O)c1ccc(Cl)cc1)C(=O)c1ccccc1
inactive: [1] | [2] | [4] | [10] | [5] | [8] | [9]
active: [3] 4.36 µM

Cc1cccc(N)c1
inactive: [1] | [2] | [3] | [4] | [10] | [5] | [7] | [8] | [9]

Cc1ccc([N+](=O)[O-])cc1C
inactive: [1] | [2] | [3] | [4] | [10] | [5] | [8] | [9]

COC(N)=O
inactive: [1] | [2] | [3] | [4] | [10] | [5] | [6] | [8] | [9]

CCOP(=S)(OCC)SCSc1ccc(Cl)cc1
inactive: [2] | [4] | [10] | [5] | [6] | [7] | [8] | [9]
active: [1] 5.81 µM | [3] 3 µM

Cc1ccc2c(c1N)C(=O)c1ccccc1C2=O
inactive: [1] | [2] | [4] | [10] | [5] | [6] | [7] | [8] | [9]
active: [3] 4.09 µM

O=[N+]([O-])c1cc(Cl)ccc1Cl
inactive: [1] | [2] | [4] | [10] | [5] | [6] | [8] | [9]
active: [3] 56.2 µM

CCCCC(CC)COP(=O)(Oc1ccccc1)Oc1ccccc1 (stereo not given)
inactive: [1] | [10] | [5] | [8]
active: [2] 100 µM | [3] 0.516 µM | [4] 37.7 µM | [6] 126 µM | [7] 35.4 µM | [9] 55.3 µM

CCOP(=S)(S)OCC
active: [3] 57.5 µM
inactive: [1] | [2] | [4] | [10] | [5] | [6] | [7] | [8] | [9]

N#Cc1ccc(O)cc1
inactive: [1] | [2] | [3] | [4] | [10] | [5] | [6] | [7] | [8] | [9]

[N-]=[N+]=[N-]
inactive: [1] | [2] | [3] | [4] | [10] | [5] | [6] | [8] | [9]

O=C(CBr)OCc1ccccc1
inactive: [1] | [2] | [3] | [4] | [10] | [5] | [8] | [9]

ClC1=C(Cl)C2(Cl)C3C(Cl)C(Cl)CC3C1(Cl)C2(Cl)Cl (stereo not given)
inactive: [1] | [2] | [4] | [10] | [5] | [8]
active: [3] 2.38 µM | [9] 39.1 µM

OCC(F)(F)OC(F)(F)C(F)(F)OC(F)(F)CO
inactive: [1] | [2] | [4] | [10] | [5] | [6] | [7] | [8] | [9]
active: [3] 74.8 µM

c1ccc2c(c1)Nc1ccccc1S2
active: [3] 17.1 µM
inactive: [1] | [2] | [4] | [10] | [5] | [6] | [7] | [8] | [9]

O=C(O)C1C(C(=O)O)C2(Cl)C(Cl)=C(Cl)C1(Cl)C2(Cl)Cl (stereo not given)
inactive: [1] | [2] | [3] | [10] | [5] | [7] | [8] | [9]

CCCCc1ccc(O)cc1
inactive: [2] | [3] | [4] | [10] | [5] | [6] | [7] | [8] | [9]

O=S1(=O)OCC2C(CO1)C1(Cl)C(Cl)=C(Cl)C2(Cl)C1(Cl)Cl (stereo not given)
inactive: [1] | [10] | [5] | [8] | [9]
active: [2] 100 µM | [3] 1.58 µM | [7] 100 µM

O=C(O)C(F)(F)C(F)(F)C(=O)O
inactive: [1] | [2] | [3] | [10] | [5] | [6] | [8] | [9]

O=[N+]([O-])c1ccc(Cl)c(Cl)c1
inactive: [2] | [4] | [10] | [5] | [6] | [7] | [8] | [9]
active: [3] 49.2 µM

O=c1ssc(Cl)c1Cl
inactive: [3] | [10] | [8] | [9]
active: [1] 50.3 µM | [2] 62.5 µM | [5] 50.1 µM | [6] 51.6 µM

CC(C)CBr
inactive: [1] | [2] | [3] | [10] | [5] | [8] | [9]
